Reference: PubChem BioAssay AID588463 (National Center for Advancing Translational Sciences (NCATS), 2011)
The campaign covered roughly 1,200 compounds. About 15 (1%) were called active. Not shown: some 7% with an inconclusive outcome. Calls follow the shape of the dose curve; as a rule, active = well fitted activation curve with a large enough effect; inconclusive = small, poorly fitted or top-dose-only effect; inactive = flat fitted curve, though single readings scatter. The sample as a whole holds a higher share of actives than the screen did.

The compounds below were run against Beta-2 adrenergic receptor (Homo sapiens) (UniProt P07550) (assay: qHTS assay of beta-arrestin-biased ligands of beta2-adrenergic receptor: Hit Validation). Settings: cell-based beta-arrestin recruitment to beta2AR; Potency: activation; series mostly up to 46.1 µM; activation: at the top concentration.
Beta-2 adrenergic receptor (Homo sapiens), sequence (P07550 whole entry, looked up): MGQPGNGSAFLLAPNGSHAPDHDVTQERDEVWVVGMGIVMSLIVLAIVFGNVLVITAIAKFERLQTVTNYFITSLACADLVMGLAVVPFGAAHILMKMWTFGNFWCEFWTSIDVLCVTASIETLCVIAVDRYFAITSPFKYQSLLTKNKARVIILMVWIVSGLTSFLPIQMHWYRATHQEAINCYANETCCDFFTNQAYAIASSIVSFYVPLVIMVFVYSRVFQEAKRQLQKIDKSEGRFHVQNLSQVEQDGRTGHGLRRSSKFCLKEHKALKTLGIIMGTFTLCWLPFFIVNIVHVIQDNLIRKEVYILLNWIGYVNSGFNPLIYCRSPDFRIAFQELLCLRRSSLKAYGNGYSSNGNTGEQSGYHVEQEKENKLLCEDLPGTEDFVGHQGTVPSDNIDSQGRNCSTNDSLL
Description: The concept of biased agonism is an emerging concept of molecular pharmacology which proposes that seven transmembrane receptors (7TMRs) or G protein-coupled receptors (GPCRs), exist in multiple signaling conformations and complexes and that ligands (either agonists or antagonists) can induce signaling biased responses for distinct signal transduction cascades.
Furthermore, accumulating evidence over the last decade has drawn attention to a novel function of beta-arrestins as signal transducers that scaffold various signaling molecules upon activation of 7TMRs. […] This beta-arrestin-biased signaling presumably leads to distinct physiological outcomes from those by G protein activation.
Additionally, the active receptor conformations which […] on this beta-arrestin signaling are likely different from those activating G protein signaling
The goal of this screening project will be to discover and optimize novel beta-arrestin-biased ligands for beta2-AR signaling. A luminescent cell-based assay for beta2-AR-mediated agonism, known as the Tango assay, has been validated in which ligand binding of a recombinant beta2-AR and subsequent recruitment of a recombinant beta-arrestin lead to the release of the transcriptional activator tTA, which upregulates transcription of a tTA-responsive luciferase gene.
NIH Molecular Libraries Probe Production Network [MLPCN]
NIH Chemical Genomics Center [NCGC]
PI: Bryan Roth (UNC) and Bob Lefkowitz (Duke)
NCGC Assay Protocol Summary:
Tango cells were dispensed into white, solid, tissue-culture-treated 1536-well plates at 1500 cells/well in DMEM, containing 1% fetal bovine serum (FBS). Then, 23 nL of compounds or DMSO were delivered to each well using a pin tool. Plates were incubated at 37 degrees C, 5% CO2 for 18 hr. Then 2.5 uL luminescent substrate mix (in-house prepared: 150 mM Tris-Cl, pH 7.6, 3 mM MgCl2, 1% Triton X-100, 5 mM DTT, 0.5 mM CoA, 0.15 mM ATP, 0.44 mM D-luciferin, final concentrations) was added to each well. Plates were then incubated for 15 minutes at room temperature, and subsequently measured on a ViewLux plate reader for luminescent signal using a clear filter with a 10 second exposure and 2x binning. The %Activity was determined from the corrected luminescence values.
Concentration-response curves were fitted to the signals arising from the resulting luminescence. The concentration-effect curves were then classified based on curve quality (r2), response magnitude and degree of measured activity, and compounds were subsequently categorized based on their curve class.
Keywords: biased agonism, beta2-AR, beta-arrestin, GPCR, 7TMR, Tango, luminescence, MLSMR, MLPCN, NIH Roadmap, qHTS, NCGC
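Also: plate controls were DMSO for no effect and maximal isoproterenol or metaproterenol response for full effect.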

activation, inactive:
CCc1cc(=O)oc2cc3occ(C)c3cc12 -1.07%
COc1ccccc1NS(=O)(=O)c1cc(NC(=O)CNC(=O)c2ccc(C)s2)ccc1Cl -2.81%
CNC(=S)N/N=C1\CC(c2ccccc2)Oc2ccccc21 (configuration not stated) -2.26%
CCc1n[nH]c(=S)n1/N=C/c1ccc(N(CC)CC)cc1 -2.67%
O=C(COC(=O)c1cc(=O)c2ccccc2o1)Nc1ccc2ccccc2c1 -3.15%
Cc1cc(=O)n2cccc(O)c2n1 -5.71%
COc1ccc(N2C(=O)C3C(C2=O)C(C(=O)c2ccccc2)N2CCCC32)cc1 (configuration not stated) -0.0662%
Cc1ccc(SCc2cc(=O)[nH]c(/N=C(\N)Nc3ccc(C)c(C)c3)n2)cc1 -2.5%
CCN1C(=O)C(CC(=O)Nc2ccc(OC)cc2)N(CCN2CCOCC2)C1=S (configuration not stated) -0.784%
O=[N+]([O-])c1ccc(OCC(O)CN(C2CCCCC2)C2CCCCC2)cc1 (configuration not stated) -0.892%
Cc1ccc(/C=C/C(=O)c2ccccc(=O)c2O)c(C)c1 0.972%
Cc1nnc(NC(=O)c2ccc3ccccc3c2)o1 -1.26%
O=C(Oc1c(Cl)cc(Cl)c2cccnc12)c1cccs1 -2.15%
COCCNC(=S)N/N=C(\C)c1ccc(Cl)c(Cl)c1 -1.6%
CCCCCC1CCC(c2n[nH]c(=S)n2C)CC1 (configuration not stated) -5.76%
Cc1ccc(S(=O)(=O)Nc2cccnc2)cc1 -2.88%
CCOC(=O)C1=C(C)N=c2s/c(=C3/C(=O)Nc4ccccc43)c(=O)n2C1c1ccc(C)cc1 (configuration not stated) -2.56%
Cc1oc(-c2ccccc2Cl)nc1CN1CCCCC1c1cccnc1 (configuration not stated) -3.35%
O=c1ccc(S(=O)(=O)N2CCCC2)c[nH]1 -1.52%
CC1CCCN(C(=O)Cn2nnc(-c3ccc(F)cc3)n2)C1 (configuration not stated) -0.544%
CCOc1ccc(/C=N/NC(=O)Cc2csc(Nc3cccc(C(F)(F)F)c3)n2)c(OCC)c1 4.88%
Cc1ccc2nc(N3C(=O)CNC3=S)sc2c1 -2.5%
